Results on eleven compounds are retold here after PubChem BioAssay (NCATS).

The structures appear in SMILES notation. Records with an inconclusive call do not appear. Active and inactive are the calls of the source. Calls come from the whole dose curve; as a rule, active = well fitted curve in the direction sought with a large enough effect; inconclusive = small, poorly fitted or top-dose-only effect, or another doubt; inactive = no such curve, though single readings can be large; an effect the other way counts as inactive or inconclusive.

Test [1] is described as follows: Quantitative High-Throughput drug screen in 47 multiple myeloma cell lines against the NCATS MIPE library collection: Karpas417_ECACC cell viability assay (AID 1918961). As to conditions: Karpas417 myeloma viability, CellTiter-Glo ATP luminescence, 48 h; viability (% of DMSO): at 45.8 µM (top of the series). The procedure, abridged:
(§1)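 Myeloma cells (500 per well) were exposed to MIPE 4.0 compounds by pin transfer and incubated 48 hours at 37C, 5% CO2. Viability was read as ATP by CellTiter-Glo luminescence, normalised to DMSO (100%) and media-only (0%) wells.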
(In ATP-based viability assays light output follows the ATP content of the culture.)

A short description of test [2]: Quantitative High-Throughput drug screen in 47 multiple myeloma cell lines against the NCATS MIPE library collection: KHM11_PLB cell viability assay (AID 1918962). Note: nearly all actives have a fitted effect of over 35% in size. The procedure, abridged:
(§2)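 CellTiter-Glo luminescence (ATP) after 48 h compound exposure, 37C/5% CO2; 500 cells/well; MIPE 4.0 approved/investigational drugs pinned in; DMSO = 100%, media only = 0% viability.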

The nature of test [3]: Quantitative High-Throughput drug screen in 47 multiple myeloma cell lines against the NCATS MIPE library collection: INA6_PLB cell viability assay (AID 1918965; note: nearly all actives have a fitted effect of over 55% in size). In outline: as §1
A short description of test [4]: Quantitative High-Throughput drug screen in 47 multiple myeloma cell lines against the NCATS MIPE library collection: JJN3_DSMZ cell viability assay (AID 1918966; note: nearly all actives have a fitted effect of over 50% in size). In outline:
as §2

A short description of test [5]: Quantitative High-Throughput drug screen in 47 multiple myeloma cell lines against the NCATS MIPE library collection: Karpas25_ECACC cell viability assay (AID 1918968; note: nearly all actives have a fitted effect of over 35% in size). The procedure, abridged: as §2
Test [6] is described as follows: Quantitative High-Throughput drug screen in 47 multiple myeloma cell lines against the NCATS MIPE library collection: KMS12BM_JCRB cell viability assay (AID 1918971). Note: nearly all actives have a fitted effect of over 35% in size. The procedure, abridged: (§3)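 Approved and investigational drugs from MIPE 4.0 were added by pin tool to 500 cells per well. After 48 hours at 37C, ATP-based CellTiter-Glo luminescence indicated remaining viability.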

Test [7] can be described thus: Quantitative High-Throughput drug screen in 47 multiple myeloma cell lines against the NCATS MIPE library collection: KMS12PE_JCRB cell viability assay (AID 1918972). Note: nearly all actives have a fitted effect of over 30% in size. The procedure, abridged: as §1
The nature of test [8]: Quantitative High-Throughput drug screen in 47 multiple myeloma cell lines against the NCATS MIPE library collection: KMS26_JCRB cell viability assay (AID 1918975). Note: nearly all actives have a fitted effect of over 45% in size. The procedure, abridged:
as §3

Test [9] can be described thus: Quantitative High-Throughput drug screen in 47 multiple myeloma cell lines against the NCATS MIPE library collection: MMM1_PLB cell viability assay (AID 1918976). Note: nearly all actives have a fitted effect of over 35% in size. In outline:
(§4)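 Myeloma cells (500/well) treated with MIPE 4.0 compounds for 48 h at 37 °C, 5% CO2. Viability read as ATP via CellTiter-Glo luminescence after 5 min at RT; DMSO-only wells = 100%, media-only = 0% viability.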

Test [10] is described as follows: Quantitative High-Throughput drug screen in 47 multiple myeloma cell lines against the NCATS MIPE library collection: MOLP8_DSMZ cell viability assay (AID 1918977). Note: nearly all actives have a fitted effect of over 45% in size. The procedure, abridged:
as §4

Test [11] is described as follows: Quantitative High-Throughput drug screen in 47 multiple myeloma cell lines against the NCATS MIPE library collection: NCIH929_DSMZ cell viability assay (AID 1918978). Note: nearly all actives have a fitted effect of over 35% in size. The procedure, abridged: as §4
Test [12] can be described thus: Quantitative High-Throughput drug screen in 47 multiple myeloma cell lines against the NCATS MIPE library collection: MM1S_ATCC cell viability assay (AID 1918980). Note: nearly all actives have a fitted effect of over 45% in size. In outline:
as §4

The nature of test [13]: Quantitative High-Throughput drug screen in 47 multiple myeloma cell lines against the NCATS MIPE library collection: MM1R_ATCC cell viability assay (AID 1918981). Note: nearly all actives have a fitted effect of over 35% in size. In outline: as §4
A short description of test [14]: Quantitative High-Throughput drug screen in 47 multiple myeloma cell lines against the NCATS MIPE library collection: JIM3_ECACC cell viability assay (AID 1918963; note: nearly all actives have a fitted effect of over 35% in size). The procedure, abridged:
as §2

A short description of test [15]: Quantitative High-Throughput drug screen in 47 multiple myeloma cell lines against the NCATS MIPE library collection: JIM1_ECACC cell viability assay (AID 1918964). In outline: as §2
The nature of test [16]: Quantitative High-Throughput drug screen in 47 multiple myeloma cell lines against the NCATS MIPE library collection: H1112_PLB cell viability assay (AID 1918967; note: nearly all actives have a fitted effect of over 30% in size). In outline: as §2
The nature of test [17]: Quantitative High-Throughput drug screen in 47 multiple myeloma cell lines against the NCATS MIPE library collection: KMS27_JCRB cell viability assay (AID 1918970). Note: nearly all actives have a fitted effect of over 30% in size. As to conditions: KMS27 myeloma cells, CellTiter-Glo ATP viability, 48 h; viability (% of DMSO): at 45.8 µM (top of the series). In outline:
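Luminescent ATP read-out (CellTiter-Glo, 5 min at room temperature) after 48 h compound exposure of 500 KMS27_JCRB cells per well; DMSO wells define full viability and media-only wells zero.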

Test [18] is described as follows: Quantitative High-Throughput drug screen in 47 multiple myeloma cell lines against the NCATS MIPE library collection: KMS20_JCRB cell viability assay (AID 1918973). Note: nearly all actives have a fitted effect of over 45% in size. The procedure, abridged:
as §2

Test [19] is described as follows: Quantitative High-Throughput drug screen in 47 multiple myeloma cell lines against the NCATS MIPE library collection: OCIMY1_PLB cell viability assay (AID 1918979). Note: nearly all actives have a fitted effect of over 35% in size. The procedure, abridged: as §4
Test [20] in a line: Quantitative High-Throughput drug screen in 47 multiple myeloma cell lines against the NCATS MIPE library collection: KMS21BM_JCRB cell viability assay (AID 1918974). The following applies: ATP luminescence, 48 h; viability: at 45.8 µM (top of the series). The procedure, abridged: as §2
Potency is the fitted concentration of half-maximal effect.

Consider `COc1ccc(C=Cc2cc(OC)c(OC)c(OC)c2)cc1NC(=O)[C@H](N)CO`, for which the Potency in test [1] is 590 nM (active); in test [3], 1 nM (active); in test [4] it was 23.5 nM (active); in [5] it was 1 nM (active); in test [6], 16.6 nM (active); in test [7], 11.8 nM (active). The Potency in test [8] is 33.2 nM (active); in [9], 18.7 nM (active); in [10], 66.2 nM (active); in test [11], 5.9 nM (active); in [12], 20.9 nM (active); in [13] it was 14.8 nM (active). In addition, the Potency result in test [2] is “inactive”.
Take `C[C@H](NCc1ccc(OCc2cccc(F)c2)cc1)C(N)=O`: the Potency in test [1] is 2640 nM (active); in [14], 2960 nM (active); in test [15] it was 3720 nM (active); in [3], 1320 nM (active); in test [4], 8330 nM (active); in [16] it was 5900 nM (active). Moreover, the Potency was 2350 nM (active) in [5]; 1660 nM (active) in [17]; 1870 nM (active) in test [7]; 2350 nM (active) in test [18]; 18700 nM (active) in test [8]; 11800 nM (active) in test [9]. The Potency was 2640 nM (active) in test [10], 2640 nM (active) in [11], 10500 nM (active) in test [19] and 7430 nM (active) in test [13].
With `CCS(=O)(=O)Nc1ccc2[nH]c(O)c(C(=Nc3ccc(CN4CCCCC4)cc3)c3ccccc3)c2c1`, the Potency in [1] is 105 nM (active); in test [14], 209 nM (active); in test [15] it was 59 nM (active); in [3], 469 nM (active); in test [4], 743 nM (active); in [16], 4690 nM (active). Besides, the Potency was 235 nM (active) in test [5]; 132 nM (active) in [17]; 13200 nM (active) in [6]; 148 nM (active) in test [7]; 296 nM (active) in [18]; 469 nM (active) in test [8]. In addition, the Potency in test [9] was 209 nM (active); in [11], 105 nM (active); in test [19] it was 5900 nM (active); in test [12] it was 469 nM (active); in test [13] it was 526 nM (active).
For `NC(=O)Nc1cc(-c2ccc(CN3CCOCC3)cc2)sc1C(N)=O`, the Potency in test [1] is 83.3 nM (active); in test [14], 4690 nM (active); in test [15], 1480 nM (active); in test [3], 1050 nM (active); in [4], 1180 nM (active); in [5] it was 1320 nM (active). The Potency in [6] is 20900 nM (active); in test [7] it was 1180 nM (active); in test [18], 2640 nM (active); in [8] it was 23500 nM (active); in test [9], 6620 nM (active); in test [10], 14800 nM (active). Also, the figures for the Potency in [11], in test [12] and in [13] were 2640 nM (active), 16600 nM (active) and 20900 nM (active), respectively.
For the compound `CC(=O)[C@]1(O)Cc2c(O)c3c(c(O)c2[C@@H](O[C@H]2C[C@H](N)[C@@H](O)[C@H](C)O2)C1)C(=O)c1ccccc1C3=O`, the Potency in test [1] was 2350 nM (active); in test [14], 264 nM (active); in test [15], 1180 nM (active); in [3], 93.5 nM (active); in test [4], 209 nM (active); in test [16], 187 nM (active). Moreover, the Potency is 148 nM (active) in test [5]; 1180 nM (active) in test [17]; 235 nM (active) in test [6]; 2090 nM (active) in [7]; 105 nM (active) in test [18]; 264 nM (active) in test [8]. Besides, the Potency is 148 nM (active) in test [9]; 132 nM (active) in test [10]; 166 nM (active) in [11]; 743 nM (active) in [19]; 52.6 nM (active) in test [13].
`C#Cc1cccc(Nc2ncnc3cc(OCCOC)c(OCCO)cc23)c1`: the Potency in test [1] is 526 nM (active); in test [14], 1870 nM (active); in test [15], 264 nM (active); in [3], 1320 nM (active); in [16], 1870 nM (active); in test [5], 1180 nM (active). The Potency is 18.7 nM (active) in test [17], 1480 nM (active) in test [7] and 3720 nM (active) in test [12].
Regarding `Cn1cnc(=N)c2[nH]cnc21`, the Potency is 23.5 nM (active) in test [1]; 1050 nM (active) in [14]; 93.5 nM (active) in [15]; 46.9 nM (active) in [3]; 166 nM (active) in test [4]; 235 nM (active) in test [16]. Besides, the Potency was 74.3 nM (active) in test [5]; 59 nM (active) in [17]; 105 nM (active) in [6]; 93.5 nM (active) in [7]; 52.6 nM (active) in test [18]; 132 nM (active) in [8]. For the same compound, the Potency in [9] is 148 nM (active); in [10] it was 41.8 nM (active); in test [11], 132 nM (active); in test [19], 743 nM (active); in [13] it was 93.5 nM (active).
`CNC(=O)c1cccc(-c2ccc3c(N4CCOC[C@H]4C)nc(N4CCOC[C@H]4C)nc3n2)c1`: the Potency is 52.6 nM (active) in test [1]; 41.8 nM (active) in test [14]; 13.2 nM (active) in test [15]; 526 nM (active) in test [3]; 74.3 nM (active) in [4]; 74.3 nM (active) in test [5]. Also, the Potency in [6] was 16.6 nM (active); in test [7] it was 469 nM (active); in test [18], 93.5 nM (active); in test [8], 1180 nM (active); in test [9], 16.6 nM (active); in test [10], 23.5 nM (active). The Potency in [11] is 16.6 nM (active); in test [12], 83.3 nM (active); in test [13], 66.2 nM (active).
Take `COC(=O)C=CC(=O)OC`: the Potency in test [1] is 4180 nM (active); in test [2], 18700 nM (active); in test [3], 18700 nM (active); in test [5], 1480 nM (active); in test [18], 2640 nM (active); in test [11], 264 nM (active). The Potency in [13] was 23500 nM (active). The Potency result in [6] and in [7] was “inactive” throughout.
Regarding `Nc1ncn([C@@H]2O[C@H](CO)[C@@H](O)[C@@H]2O)c(=O)n1`, the Potency was 9350 nM (active) in test [1]; 4690 nM (active) in test [14]; 1480 nM (active) in test [15]; 1180 nM (active) in test [3]; 11800 nM (active) in test [4]; 18700 nM (active) in test [16]. Further, the Potency in test [5] was 3320 nM (active); in test [17] it was 9350 nM (active); in test [6], 8330 nM (active); in test [7] it was 1320 nM (active); in [8] it was 13200 nM (active); in [11] it was 3720 nM (active). The Potency is 18700 nM (active) in test [12] and 14800 nM (active) in test [13].
`Cn1cc(C=CC(=O)c2cccc(F)c2)cc1C=CC(=O)NO`: the Potency was 13200 nM (active) in [1]; 8330 nM (active) in [3]; 8330 nM (active) in test [5]; 14800 nM (active) in [17]; 14800 nM (active) in test [7]; 4690 nM (active) in test [20]. Besides, the Potency in test [8] is 16600 nM (active); in test [10], 16600 nM (active); in [11], 20900 nM (active); in test [12], 14800 nM (active); in [13], 16600 nM (active). For the same compound, the Potency result in test [2] is “inactive”.
